The source of these data is PubChem BioAssay (NCATS).

SMILES strings stand for the structures. Where “and” joins values, the source holds several entries; their conditions need not be identical. Identical values can stand only once. Records with an inconclusive call do not appear. A number with no mark means an inactive call. Calls of active or inactive are those of the source. Calls follow the shape of the dose curve; as a rule, active = well fitted curve in the direction sought with a large enough effect; inconclusive = small, poorly fitted or top-dose-only effect, or another doubt; inactive = no such curve, though single readings can be large; an effect the other way counts as inactive or inconclusive.

In assay [1] the target is Cellular tumor antigen p53 (Homo sapiens) (UniProt P04637). Kind of assay: Primary qHTS for small molecule compounds that upregulate eGFP-tagged delta133p53alpha (in N-terminal) cells. (AID 2060322). Also: nearly all actives have a fitted effect of over 75% in size. Also: potency is read from the fitted curve at half-maximal effect.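 As to activation: cells pre-induced with doxycycline then dosed without doxycycline; series mostly up to about 56 µM; 0% = DMSO vehicle and 100% = reference activator.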 Particulars: NCI-H358 eGFP-delta133p53alpha fluorescence, 24 h; activation: active compounds read high. Summed up:
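NCI-H358 cells pre-induced 24 h with 10 ng/ml doxycycline for eGFP-delta133p53alpha, plated dox-free and exposed 24 h at 37C to titrated compounds. Fixed, Hoechst-stained; gated GFP peak intensity by laser scanning cytometry, normalized to DMSO (0%) and 57.5 uM 5-azacytidine (100%).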
A general note: qHTS replaces the single test concentration by a dilution series.

The target in assay [2] is Aldehyde dehydrogenase, mitochondrial (Homo sapiens) (UniProt P05091). Description: qHTS for Inhibitors of the Aldehyde Dehydrogenase Family (ALDH2) Primary screen (AID 2061308).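 Also: plate controls were vehicle for no effect and reference inhibitor for full effect; nearly all actives have a fitted effect of over 55% in size.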
Assay [3] addresses Retinaldehyde dehydrogenase 3 (Homo sapiens) (UniProt P47895). Description: qHTS for Inhibitors of the Aldehyde Dehydrogenase Family (ALDH1A3) Validation screen (AID 2061312). Also: % is scaled to controls: 0 for no effect and ±100 for the full control effect; nearly all actives have a fitted effect of over 45% in size.
For assay [4] the target is unchanged. Kind of assay: qHTS for Inhibitors of the Aldehyde Dehydrogenase Family (ALDH1A3) Primary screen (AID 2061315).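 Also: plate controls were DMSO vehicle for no effect and reference inhibitor for full effect.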

Chain of Cellular tumor antigen p53 (Homo sapiens) (P04637 whole entry, looked up): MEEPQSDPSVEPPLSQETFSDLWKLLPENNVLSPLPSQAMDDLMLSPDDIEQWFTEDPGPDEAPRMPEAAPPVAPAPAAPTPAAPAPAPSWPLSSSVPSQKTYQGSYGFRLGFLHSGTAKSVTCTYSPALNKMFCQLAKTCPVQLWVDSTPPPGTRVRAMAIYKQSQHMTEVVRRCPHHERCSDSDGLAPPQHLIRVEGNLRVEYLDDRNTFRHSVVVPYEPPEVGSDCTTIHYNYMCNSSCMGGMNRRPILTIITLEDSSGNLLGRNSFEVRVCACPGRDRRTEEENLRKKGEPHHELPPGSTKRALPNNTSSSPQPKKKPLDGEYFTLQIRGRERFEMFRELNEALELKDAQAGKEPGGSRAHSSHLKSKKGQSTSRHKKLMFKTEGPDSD

On to `CCCCN1CCCC[C@H]1C(=O)Nc1c(C)cccc1C`, for which the activation in assay [1] is -18.6% and -5.25%. Besides, the Potency entry in assay [2], in assay [3] and in assay [4] was “inactive” throughout.
In the case of `Cc1c(NC(=O)N2CCOCC2)ccc2c1c1ccccc1n2C(C)C`, the activation in assay [1] is -19.1%. Besides, the Potency entry in assay [2], in assay [3] and in assay [4] was “inactive” in each case.
`CCc1ccc(-c2nc(CSCC(=O)NCCc3ccccc3)c(C)o2)cc1`: the activation in assay [1] is -12.9%. Also, the Potency entry in assay [2], in assay [3] and in assay [4] was “inactive” in each case.
As to `CC(C)C[C@@H](C(=O)N[C@@H](Cc1ccc(OCc2ccccc2)cc1)C(=O)NC(C)(C)C)N(C)Cc1ccc(C(C)(C)C)cc1`, the activation in assay [1] is -1.91%. Moreover, the Potency result in assay [2], in assay [3] and in assay [4] was “inactive” in each case.
With `CC(C)c1nc(-c2ccc(NC(=O)Nc3cccc(C(F)(F)F)c3)c3ccccc23)c2c(N)nccn12`, in assay [1], the Potency was 26.9 µM (active). Moreover, the Potency entry in assay [2], in assay [3] and in assay [4] was “inactive” in each case.
On to `O=C(Nc1cc(-c2ccccc2)nn1-c1ccccc1F)c1ccc([N+](=O)[O-])cc1`, for which the activation in assay [1] is -5.73%. Besides, the Potency result in assay [2], in assay [3] and in assay [4] was “inactive” in each case.
Consider `NS(=O)(=O)c1ccc(NC(=O)Nc2ccc(F)cc2)cc1`, for which, in assay [1], the activation was -7.64%. Further, the Potency result in assay [2], in assay [3] and in assay [4] was “inactive” in each case.
With `Cc1ccc(CCCO)c(NCc2ccc3nc(NCCCN4CCOCC4)n(Cc4nc(C)ccc4O)c3c2)c1`, the activation in assay [1] was 14.3%. For the same compound, the Potency entry in assay [2], in assay [3] and in assay [4] was “inactive” in each case.
Regarding `Nc1nc2c(ncn2[C@@H]2O[C@H](CO)[C@@H](O)[C@H]2O)c(=O)[nH]1`, the activation in assay [1] was -1.43%. For the same compound, the Potency result in assay [2], in assay [3] and in assay [4] was “inactive” each time.
On to `NCc1c[nH]c(=S)n1C1CCc2c(F)cc(F)cc2C1` (stereo unspecified), for which, in assay [1], the activation is -0.477%. For the same compound, the Potency result in assay [2], in assay [3] and in assay [4] was “inactive” each time.
As to `COc1ccc(C(=O)Nc2c(Cl)cncc2Cl)cc1OC1CCCC1`, the activation in assay [1] is 0%. The Potency entry in assay [2], in assay [3] and in assay [4] was “inactive” throughout.
For the compound `COC(=O)CC1CC(c2ccc(O)cc2)=NO1` (stereo unspecified), in assay [1], the activation was -0.955%. In addition, the Potency result in assay [2], in assay [3] and in assay [4] was “inactive” each time.
For `Clc1ccccc1CNCC1CCC(CNCc2ccccc2Cl)CC1` (stereo unspecified), in assay [1], the activation is 29.6%. Also, the Potency entry in assay [2], in assay [3] and in assay [4] was “inactive” in each case.
Regarding `Cc1ccccc1NC(=O)Nc1ccc(CN2C(=O)N([C@@H](CC(C)C)C(=O)N[C@@H](CC(=O)O)c3ccccc3)C(=O)C2(C)C)cc1`, the activation in assay [1] is -2.86%. For the same compound, the Potency entry in assay [2], in assay [3] and in assay [4] was “inactive” throughout.
On to `O=C(OC1CN2CCC1CC2)N1CCc2ccccc2C1c1ccccc1` (stereo unspecified), for which the activation in assay [1] was -3.82%. Moreover, the Potency entry in assay [2], in assay [3] and in assay [4] was “inactive” throughout.
Take `O=C(Nc1ccccc1)Nc1ccc(-c2ccc(C(=O)C3CCCC3C(=O)O)cc2)cc1` (stereo unspecified): the activation in assay [1] was -6.21%. The Potency result in assay [2], in assay [3] and in assay [4] was “inactive” each time.
On to `COc1cc(NC(=O)c2cc(C3CC3)on2)c(OC)cc1Cl`, for which the activation in assay [1] is -12.4%. Moreover, the Potency result in assay [2], in assay [3] and in assay [4] was “inactive” throughout.
Consider `O=C(CCCCN1CCOCC1)Nc1ccc(-c2cccnc2)cc1`, for which, in assay [1], the activation is -8.11%. For the same compound, the Potency result in assay [2], in assay [3] and in assay [4] was “inactive” throughout.
For `O=C(Nc1ccc(N2CCC(C(=O)N3CCOCC3)CC2)cc1)c1cnc(Oc2ccccc2)nc1`, the activation in assay [1] is -2.39%. Besides, the Potency result in assay [2], in assay [3] and in assay [4] was “inactive” in each case.
As to `O=C(CCc1nnc2n(Cc3ccc(Cl)cc3)c(=O)c3ccccc3n12)NCCC1=CCCCC1`, in assay [1], the activation was 4.3%. The Potency result in assay [2], in assay [3] and in assay [4] was “inactive” each time.
`O=C(Nc1ccc2[nH]c(=O)oc2c1)C(=O)N1CCC(Cc2ccc(F)cc2)CC1`: the activation in assay [1] is 2.39%. Also, the Potency entry in assay [2], in assay [3] and in assay [4] was “inactive” throughout.
Turning to `CC1CC(OC(=O)C(O)c2ccccc2)CC(C)(C)C1` (stereo unspecified), the activation in assay [1] is 1.43%. Further, the Potency result in assay [2], in assay [3] and in assay [4] was “inactive” throughout.
In the case of `CCOC(=O)c1ccc(NC2CCCCC2)c(N)c1`, the activation in assay [1] is -6.21%. Besides, the Potency entry in assay [2], in assay [3] and in assay [4] was “inactive” each time.
As for `CN(C)c1nc(Cc2ccc(NC(=O)c3ccc4ccccc4c3)cc2)nc(Cl)c1CC(=O)O`, the activation in assay [1] is -3.03% and -7.64%. Further, the Potency entry in assay [2], in assay [3] and in assay [4] was “inactive” in each case.
As for `CC1(C)CC(NC(=O)C(=O)Nc2ccc(Cl)cc2)CC(C)(C)N1`, the activation in assay [1] is 8.11%. The Potency result in assay [2], in assay [3] and in assay [4] was “inactive” in each case.
For `CC(C)(C)c1ccc(-c2nc3c(N4CCN(Cc5ccc6nccnc6c5)CC4)cccc3[nH]2)cc1`, in assay [1], the activation is -2.86%. Besides, the Potency result in assay [2], in assay [3] and in assay [4] was “inactive” in each case.
Consider `CC1(C)CC(=O)N(CCCCN2CCN(c3ncccn3)CC2)C(=O)C1`, for which the activation in assay [1] was -2.86%. Further, the Potency result in assay [2], in assay [3] and in assay [4] was “inactive” in each case.
For the compound `O=C(c1cc(Cc2n[nH]c(=O)c3ccccc23)ccc1F)N1CCCNCC1`, in assay [1], the activation was -4.3%. The Potency entry in assay [2], in assay [3] and in assay [4] was “inactive” each time.
Consider `COc1ccc(-c2nc(-c3ccc(-c4cccc(Cl)c4)o3)[nH]c2-c2ccc(OC)cc2)cc1`, for which the activation in assay [1] was -3.82%. Moreover, the Potency result in assay [2], in assay [3] and in assay [4] was “inactive” in each case.
